Assay outcomes (PubChem BioAssay)
This is a sample that favours compounds with a hit; in the whole collection about 11% have one here.
HP1b binding inh = inhibitors of HP1-beta chromodomain binding to methylated histone tails. P83916. AlphaScreen HP1-beta / biotin-H3K9me3 peptide binding. Potency, µM (titrated, usually from 114 µM), for inactives: top-dose activity change, negative = inhibition, usual class: inhibitors. 0.56% of 390,000 active; note: nearly all actives have a fitted effect of over 70% in size
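HP1-beta protein (50 nM final) preincubated 30 min at room temperature with biotinylated H3(1-18)K9me3 peptide (50 nM) in PBS pH 7.4, 0.01% Tween-20, then compound added for 30 min. AlphaScreen streptavidin donor/nickel chelate acceptor beads (10 ug/mL final), 30 min dark, luminescence read.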
JMJD2A Tudor inh = JMJD2A Tudor domain (human) inhibition; Potency, µM (top dose mostly 114 µM), for the others: at the highest dose activity change, negative = inhibition, usual class: inhibitors; AlphaScreen JMJD2A-Tudor / H3K4me3 peptide binding; AID 504339; 4.4% of 390,000 active; note: % is set by controls: 0 for no effect and ±100 for the full control effect; nearly all actives have a fitted effect of over 50% in size
Target sequence (O75164 whole entry, looked up, the tested form may be a part): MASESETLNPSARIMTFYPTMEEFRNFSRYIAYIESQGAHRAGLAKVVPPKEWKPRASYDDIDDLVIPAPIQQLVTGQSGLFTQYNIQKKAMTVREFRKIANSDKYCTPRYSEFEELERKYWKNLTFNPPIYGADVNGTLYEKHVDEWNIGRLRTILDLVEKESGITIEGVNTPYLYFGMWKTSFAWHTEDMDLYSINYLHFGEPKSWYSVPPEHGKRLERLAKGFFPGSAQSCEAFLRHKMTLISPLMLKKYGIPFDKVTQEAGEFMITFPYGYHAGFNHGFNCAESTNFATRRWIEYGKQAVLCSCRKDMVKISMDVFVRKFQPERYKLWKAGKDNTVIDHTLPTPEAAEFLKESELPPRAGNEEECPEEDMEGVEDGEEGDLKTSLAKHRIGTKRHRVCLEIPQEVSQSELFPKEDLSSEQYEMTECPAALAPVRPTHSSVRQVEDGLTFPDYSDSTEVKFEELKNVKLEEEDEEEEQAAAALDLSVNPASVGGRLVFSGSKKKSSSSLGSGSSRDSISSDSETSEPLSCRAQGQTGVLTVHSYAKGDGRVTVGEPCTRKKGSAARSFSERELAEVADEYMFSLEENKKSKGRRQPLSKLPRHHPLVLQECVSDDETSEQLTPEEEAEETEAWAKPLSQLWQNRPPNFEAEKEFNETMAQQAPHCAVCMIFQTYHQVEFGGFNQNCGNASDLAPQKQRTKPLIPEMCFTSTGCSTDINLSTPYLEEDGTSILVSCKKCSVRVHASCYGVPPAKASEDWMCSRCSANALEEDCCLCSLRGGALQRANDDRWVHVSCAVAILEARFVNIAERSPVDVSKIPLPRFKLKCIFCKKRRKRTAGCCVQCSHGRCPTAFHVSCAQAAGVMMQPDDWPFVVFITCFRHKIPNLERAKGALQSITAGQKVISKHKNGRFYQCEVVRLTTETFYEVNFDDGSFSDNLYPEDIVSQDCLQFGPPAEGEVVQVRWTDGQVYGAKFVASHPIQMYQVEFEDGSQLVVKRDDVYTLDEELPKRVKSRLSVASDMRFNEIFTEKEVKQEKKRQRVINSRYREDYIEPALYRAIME
G9a block = G9a (human) methyltransferase inhibition; G9a H3K9 monomethylation, AlphaScreen, 2 h; Potency, µM (doses to about 102 µM), inactives show at the top dose activity, negative = inhibition, hits mostly inhibitors; 8.8% of 350,000 active; note: % is set by controls: 0 for no effect and ±100 for the full control effect; nearly all actives have a fitted effect of over 75% in size
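Enzyme 20 nM + cpd, 15 min RT; add b-H3K9 pep 500 nM / SAM 20 uM; 2 h RT; anti-H3K9me1 Ab 0.5 ug/mL + SA donor / anti-rabbit acceptor beads 20 ug/mL each, 10 min; AlphaScreen read.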
BAZ2B block = BAZ2B (human) inhibition | Q9UIF8 | AlphaScreen BAZ2B-H3K14Ac peptide displacement | Potency, µM (titrated, usually from 114 µM), for the others: top-dose activity change, negative = inhibition, hits mostly inhibitors | 4.4% of 360,000 active; note: % is set by controls: 0 for no effect and ±100 for the full control effect; nearly all actives have a fitted effect of over 60% in size
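AlphaScreen displacement: compounds (up to 110uM) incubated 30 min at room temperature with a preformed 50 nM BAZ2B/50 nM biotinylated H3K14Ac peptide complex in PBS pH 7.4 with Tween-20. Donor and acceptor beads at 10 ug/mL final added, 20 min light-protected before reading.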
L3MBTL1 inh = inhibitors of human L3MBTL1. AlphaScreen L3MBTL1–H3K9me1 peptide binding. Q9Y468. Potency, µM (titrated, usually from 57.1 µM), for the others: at the highest dose activity, negative = inhibition, hits mostly inhibitors. 0.66% of 230,000 active; note: % is set by controls: 0 for no effect and ±100 for the full control effect; nearly all actives have a fitted effect of over 60% in size
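L3MBTL1 (50 nM) pre-complexed 30 min with biotinylated H3(1-15)K9me1 peptide (75 nM), then compounds added for 30 min at room temperature; AlphaScreen streptavidin donor/nickel chelate acceptor beads (10 ug/mL final) read after 30 min dark incubation.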
* = called active by the depositor; ? = inconclusive; . = not tested or not shown; [ ] = dose if it differs, or a comment. Calls come from the whole dose curve; as a rule, active = well fitted inhibition curve with a large enough effect; inconclusive = small, poorly fitted or top-dose-only effect; inactive = no such curve, though single readings can be large or run the other way. Potency is the fitted concentration of half-maximal effect.

SMILES | HP1b binding inh | JMJD2A Tudor inh | G9a block | BAZ2B block | L3MBTL1 inh
COc1cc(OC)c(OC)cc1/C=N/N(C)c1ccccc1 | 16µM* | 45µM* | 8.9µM* | 32µM* | .
Cc1nn(-c2ccc(Cl)cc2)c2[nH]c(CCl)cc(=O)c12 | 9% | 79µM* | ? | -31% | .
CC1CCC(NCC(=O)Nc2cccc(S(N)(=O)=O)c2)CC1 (configuration not stated) | -31% | 22µM* | 10µM* | 79µM* | 0%
COc1ccc(S(=O)(=O)N(CC(=O)Nc2ccccc2Br)Cc2ccccc2)cc1 | 44% | 8% | 32%[59 µM] | 8% | .
CCOC(=O)c1sc(=S)n(C)c1C | 68% | -5%[57.1 µM] | 13% | -10% | .
CN1CCN(c2ccc(NC(=O)c3ccc(Oc4ccccc4)cc3)cc2)CC1 | -38% | ? | 50µM* | ? | .
O=C1c2ccccc2[C@@H]2CC(O)C(O)CCN12 (some centres not stated) | 38% | -1% | . | . | -5%
C/C(=N\Nc1nc2ccccc2[nH]1)c1ccc2c(c1)OCCO2 | ? | 50µM* | ? | 32µM* | .
COc1cccc(CN2CCN(S(=O)(=O)c3ccccc3)CC2)c1OC | ? | 28µM* | . | . | .
O=C(NCCCc1ccccc1)c1ccc(F)cc1 | 67% | 2% | -3% | 10% | 5%
CC(C)c1ccc(NC(=O)C2C3C=CC4(CN(Cc5cccnc5)C(=O)C24)O3)cc1 (configuration not stated) | 21% | -16% | 3% | -2% | 15%
O=C(NCc1ccco1)c1cc2cc(Br)ccc2o1 | ? | ? | 8.9µM* | ? | .
CCn1c(C)cc(/C=C2\NC(=O)N(Cc3ccc(Cl)cc3)C2=O)c1C | -17% | -32% | 0% | -10% | -16%
O=C(Nc1ccc(N2CCCC2)c(Cl)c1)c1ccc([N+](=O)[O-])o1 | ? | 45µM* | 25µM* | 18µM* | .
COC(=O)CC(NC(=S)NC(=O)c1ccccc1)c1ccc(Br)cc1 (configuration not stated) | 25% | -8% | 40µM* | -19% | .
COc1ccc(N2CCN(CCCNC(=O)C3CCCN(S(=O)(=O)c4cnc[nH]4)C3)CC2)cc1 (configuration not stated) | 38% | ? | 50µM* | 6% | -10%
CC(=O)OC1[C@H](Oc2c(O)c(C)c3c4c2[C@@H](C)CC[C@@H]4[C@@H](C)C[C@@H]3C=C(C)C)OC[C@@H](O)[C@@H]1O (some centres not stated) | -9% | ? | . | . | -4%
CC(C)NC(=O)C(c1ccc(F)cc1)N(Cc1ccco1)C(=O)CCC(=O)Nc1ccccn1 (configuration not stated) | -5% | -13% | 4% | 1% | .
Cc1ccc(Sc2ccc(N3CCCC(C(=O)Nc4ccc(F)cc4F)C3)nn2)cc1 (configuration not stated) | 46% | 4% | 1%[59 µM] | 5% | .
O=C(Cn1sc2ccccc2c1=O)NC12CC3CC(CC(C3)C1)C2 | ? | 2.8µM* | ? | 11µM* | .
CCOC(=O)N1CCN(CCC(=O)c2ccc(Br)cc2)CC1 | 4% | ? | 4µM* | 0% | .
COc1cc(Cl)c(C)cc1NC(=O)Cn1ncc2c3ccccc3n(Cc3ccccc3)c2c1=O | 1% | -22% | 5%[59 µM] | -4% | .
O=C(CSc1nnc(-c2ccccc2Br)n1-c1ccccc1)c1ccc(F)cc1 | 20% | -22% | -8%[59 µM] | ? | .
Cc1ccc(C(=O)Nc2nc(C)c(C(=O)N(C)C)s2)o1 | 20% | -21% | -18% | -12% | .
CCOC(=O)c1c(NC(=O)CSc2cccc[n+]2[O-])sc(C(=O)Nc2ccccc2)c1C | 33% | -3% | 45µM* | 0% | -12%
SMILES | HP1b binding inh | JMJD2A Tudor inh | G9a block | BAZ2B block | L3MBTL1 inh
COc1ccccc1CCNC(=O)c1ccc(-c2nc(CSc3ccc(C)cc3)c(C)o2)cc1 | 25% | -17% | -27%[59 µM] | -10% | .
Cc1cc(C(F)(F)F)c(C#N)c(SCC(=O)Nc2nc3ccccc3s2)n1 | 44% | -16% | 5%[59 µM] | 3% | -1%
CC(=O)N1CCc2cc(Br)cc(S(=O)(=O)N3CCC(C(=O)Nc4ccc(C(C)C)cc4)CC3)c21 | 56% | -9% | 10%[59 µM] | 28% | .
Cc1ccc(-n2cc3c(=O)n(C)c(=O)n(C)c3c2)cc1C | 33% | -9% | 45µM* | -17% | -4%
CCCc1c(C(=O)N/N=C/c2cccc(OCc3ccc(F)cc3)c2)nnn1-c1nonc1N | 38% | -11% | 18% | ? | .
Oc1ccc(/C=N/N2CCN(C3c4ccccc4-c4ccccc43)CC2)cc1 | 12% | -19% | -5% | -15% | -18%
c1ccc2c(c1)Nc1ccncc1S2 | 27% | -18% | . | -26% | 34%
CCN(CC)C(=O)c1sc(NC(=O)Cc2ccccc2)c(C#N)c1C | 18% | -22% | 1%[59 µM] | -14% | -4%
CCN(CC)S(=O)(=O)c1cc([N+](=O)[O-])ccc1NNC(=O)Nc1ccccc1OC | 7% | ? | 28µM* | ? | .
O=C(Nc1cc(NC(=O)c2ccccc2Cl)ccc1Cl)c1ccccc1 | 13% | -17% | 4%[59 µM] | 0% | .
Cc1ccc(OCc2nc(-c3ccc(C(=O)N4CCN(c5ccccc5F)CC4)cc3)oc2C)cc1 | -10% | -24% | ? | ? | .
C/C=C/COC(=O)c1[nH]c2c(c1C)C(=O)CC(c1ccco1)C2 (configuration not stated) | -8% | 50µM* | 45µM* | 50µM* | ?
CCOc1ccccc1N1CCN(CC(O)COC2CCCc3ccccc32)CC1 (configuration not stated) | 3% | -29% | 9% | -14% | .
COc1cccc(/C=N/NC(=O)c2cnccn2)c1O | 51% | -17%[11.4 µM] | 6% | 79µM* | ?
COc1ccc(S(=O)(=O)N2CCCN(CC(=O)Nc3ccc(OC)c(Cl)c3)CC2)cc1 | 44% | -20% | 45µM* | -9% | -14%
CCOc1ccc(Nc2oc(/C=C/c3cccc(OC)c3)nc2C#N)cc1 | 22% | -17% | -3%[59 µM] | -13% | .
O=[N+]([O-])c1cccc(-c2ccc(C(=S)N3CCOCC3)o2)c1 | ? | 45µM* | . | 28µM* | -20%
COc1ccc(-c2cc(C(F)(F)F)n3nc(C(=O)NCC45CC6CC(CC(C6)C4)C5)cc3n2)cc1 | 9% | 0% | 0%[59 µM] | -13% | .
Cc1ccccc1-n1c(SCC(=O)c2cc(C)n(C)c2C)nnc1-c1ccncc1 | 1% | -27%[57.1 µM] | 71µM* | ? | -16%
Cc1cc(-c2nnc3n2N=C(c2ccccc2)CS3)n[nH]1 | 15% | ? | 45µM* | -22% | 8%
Cc1ccc2c(c1C)NC(C)CC2C (configuration not stated) | -13% | -8%[11.4 µM] | 14µM* | ? | -7%
O=C(COc1ccccc1)NC(=S)N1CCc2ccccc21 | -5% | -25% | 28µM* | -35% | -1%
Cc1ccc(S(=O)(=O)N=Nc2c(O)[nH]c3ccccc23)cc1 | 36% | -20% | 1.6µM* | ? | .
CCN(CC)S(=O)(=O)c1ccc2c(c1)N(CC(=O)N1CCN(c3cccc(Cl)c3)CC1)C(=O)CO2 | 25% | -15% | -22%[59 µM] | 0% | .
O=C(N/N=C/c1ccc(O)c(O)c1)c1ccc(CSc2cccc3cccnc23)cc1 | ? | ? | 35µM* | ? | .
Cc1ccc(-n2ncc3c(N4CCC(C)CC4)ncnc32)cc1C | 80% | 26% | 23%[59 µM] | 50% | .
